± gives the uncertainty stated by the source.
The compounds below were run on HEK293T-Rex ERSE-FLuc (assay: ERSE-FLuc reporter activation, triplicate confirmation, relative to 500 nM thapsigargin (% of thapsigargin); higher = stronger ATF6/ERSE reporter activation). Conditions: 6.8 µM; 18 h; screen: confirmation.
Method: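 HEK293T-Rex cells stably expressing the ERSE-firefly luciferase (BiP promoter, ATF6-preferring) or XBP1-splicing Renilla luciferase (IRE1/XBP1s) reporter, 1536-well plates, compound at 6.8 µM for 18 hr at 37 °C; luminescence read […] and expressed as % activation = 100*(compound - median DMSO)/(median 500 nM thapsigargin - median DMSO). Primary screen was single-pass; confirmation screen in triplicate (mean ± SD).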

Row | SMILES | ERSE-FLuc reporter activation
1 | CC(=Nc1ccc(O)cc1)c1sc2ccccc2c1O | 27.4 ± 4.2
2 | COc1ccc(/C=C2\SC(=O)NC2=Nc2ccc(C)cc2)c(OC)c1 | 26.8 ± 1.3
3 | COC(=O)c1c(NC(=O)CCl)sc(C(=O)Nc2cccc([N+](=O)[O-])c2)c1C | 37.6 ± 7.8
4 | N#C/C(=C\c1ccc(O)c(O)c1)C(=O)Nc1ccccc1 | 29.5 ± 5.4
5 | Cc1ccc2c(N)c(C(=O)c3ccc4c(c3)OCO4)sc2n1 | 35.9 ± 4.3
6 | COCCNC(=O)c1cc(-c2cccs2)on1 | 27.4 ± 2.4
7 | COc1cccc(-c2cc(C(=O)Nc3cc(C)ccc3O)no2)c1 | 43.9 ± 11
8 | Nc1ccc2nc(-c3ccc(Cl)cc3)[nH]c2c1 | 33.6 ± 2.4
9 | COc1ccc(C(=O)Nc2nnc(-c3cccs3)s2)cc1 | 26.3 ± 5
10 | C=CCNC(=O)c1cc(-c2ccc(F)cc2)on1 | 25.1 ± 4.7
11 | O=C(/C=C/c1ccco1)Nc1ccc(Br)cc1Cl | 25.5 ± 1.6
12 | Cc1cc(C)nc(/N=C(\N)Nc2ccc(OCc3ccc(Cl)cc3)cc2)n1 | 59.7 ± 14
13 | N#CC1=C(N)Oc2c(ccc3ccccc23)C1c1ccccc1 (stereo not given) | 27.3 ± 3.3
14 | O=C1NC(=Nc2ccc(F)cc2)S/C1=C\c1ccc(O)c(O)c1 | 32.4 ± 2.3
15 | Cc1nc(-c2ccc(C(=O)Nc3ccc(O)cc3)cc2)cs1 | 31.8 ± 7.4
16 | Cc1cccc2c1[nH]c1nc(N/N=C\c3c[nH]c4ccccc34)nnc12 | 60.4 ± 14
17 | O=C1N/C(=C/c2ccc(O)cc2)C(=O)N1c1ccccc1 | 66.4 ± 15
18 | Cc1ccc(O)c(NC(=O)c2cc(C3CC3)on2)c1 | 59.4 ± 7.7
19 | O=[N+]([O-])c1ccccc1N/N=C/c1ccc(O)c(O)c1 | 43.3 ± 6.8
20 | NC(=O)c1c(NC(=O)COc2ccccc2)sc2c1CCC2 | 27.1 ± 3.2

Row | SMILES | ERSE-FLuc reporter activation
21 | O=C(N/N=C/c1cccc2ccccc12)c1ccc2c(c1)OCO2 | 29.9 ± 4.3
22 | Cc1ccc(O)c(NC(=O)c2cc(-c3ccco3)on2)c1 | 74.4 ± 8.9
23 | COc1cccc(C(=O)Nc2nc3ccc(C)cc3s2)c1 | 32.2 ± 7.2
24 | C(=N/Nc1nnc2c(n1)[nH]c1ccccc12)/c1c[nH]c2ccccc12 | 29.6 ± 8
25 | CCOc1cccc(C(=O)Nc2ccc(Br)cn2)c1 | 26 ± 3.3
26 | N#CC1=C(N)Oc2c(ccc3ccccc23)C1c1ccsc1 (stereo not given) | 25.8 ± 2.7
27 | Fc1ccc(-c2nnc3ccc(N4CCN(c5ccccn5)CC4)nn23)cc1 | 34.3 ± 3.5
28 | O=C(N/N=C/c1ccc(O)c(O)c1)c1ccc(Br)cc1 | 31.2 ± 2.8
29 | O=C1/C(=C/c2ccc(O)c(O)c2)Oc2cc(O)ccc21 | 26.9 ± 5.9
30 | CC(=O)Oc1ccc(C(=O)OCc2ccc(Cl)cc2)cc1OC(C)=O | 35.9 ± 4.4
31 | CCOC(=O)c1sc(NC(=O)c2cccc3ccccc23)nc1C | 27.3 ± 2.2
32 | O=C(N/N=C/c1ccc(Cl)cc1Cl)c1ccc(O)c(O)c1 | 25.8 ± 6.1
33 | Oc1ccc(-c2csc(-c3ccccc3)n2)cc1O | 61.5 ± 5.1
34 | Oc1ccc(/C=N/Nc2cccc(Cl)n2)c(O)c1 | 31 ± 7.1
35 | Nc1ccccc1NC(=O)c1ccc(C(=O)Nc2ccccc2N)cc1 | 25.1 ± 3.8
36 | Cc1ccc(NC(=S)NC(=O)C(=O)Nc2ccccc2)cc1 | 139 ± 11
37 | CC(C)NC(=O)c1cc(-c2ccc(O)cc2)on1 | 25.8 ± 3
38 | CC(C)CNC(=O)c1cc(-c2ccc(F)cc2)no1 | 26.6 ± 1.6
39 | COc1ccccc1OCC(=O)Nc1cc(C)ccc1O | 33.1 ± 6.4
40 | COc1cccc(C2=NOC(C(=O)Nc3cc(C)ccc3O)C2)c1 (stereo not given) | 30.3 ± 8.3

— the supplement of paper PMC4954754
